NS1 function inh = inhibitors of influenza NS1 protein function | Potency, µM (highest dose often 46.1 µM), inactives show top-dose activity, positive = more growth | 270,000 compounds, 0.4% hits | AID 2326; calls by dose curve; also: potency is read from the fitted curve at half-maximal effect; actives are rising curves; nearly all actives have a fitted effect of over 50% in size
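S. cerevisiae expressing influenza A NS1, grown in glucose, washed, then diluted 1:100 into pH 6.0 -URA galactose medium with 23 nl compound. Growth recovery read as OD600; NS1-free strain serves as control.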
Pf growth 48h = inhibits P. falciparum growth in the first generation, 48 h. 310,000 compounds, 5.9% hits. Potency, µM (highest dose often 28.7 µM), inactives show top-dose activity change, negative = inhibition, hits mostly inhibitors. AID 504832. P. falciparum luciferase growth in erythrocytes, 48 h; also: potency is read from the fitted curve at half-maximal effect; % is scaled to controls: 0 for no effect and ±100 for the full control effect
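Luminescence readout; reporter = integrated firefly luciferase in P. falciparum. RBC culture at 2% hematocrit, 0.1% parasitemia final, 37 C/5% CO2; decreased signal taken as growth inhibition.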
FBPA Giardia inh = Giardia lamblia aldolase inhibition | purified Giardia FBPA | A8B2U2 | 290,000 compounds, 0.71% hits | Potency, µM (doses to about 59.6 µM), inactives show top-dose activity, negative = inhibition, most hits filed as inhibitors; also: potency is read from the fitted curve at half-maximal effect; % is scaled to controls: 0 for no effect and ±100 for the full control effect; nearly all actives have a fitted effect of over 55% in size
Target sequence (A8B2U2 whole entry, looked up): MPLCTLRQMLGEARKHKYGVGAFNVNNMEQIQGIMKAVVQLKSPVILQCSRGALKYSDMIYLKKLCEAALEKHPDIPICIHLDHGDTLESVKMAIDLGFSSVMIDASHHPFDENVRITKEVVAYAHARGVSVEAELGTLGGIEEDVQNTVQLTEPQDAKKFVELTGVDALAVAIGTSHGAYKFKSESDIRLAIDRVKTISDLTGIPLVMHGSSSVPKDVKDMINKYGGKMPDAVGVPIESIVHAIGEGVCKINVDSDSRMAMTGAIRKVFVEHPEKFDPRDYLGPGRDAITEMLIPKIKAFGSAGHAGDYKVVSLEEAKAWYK
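Giardia FBPA (40 nM reagent) was preincubated 10 min at RT with compound (up to 57.5 uM final), then substrate plus GAPDH/TPI/NAD/arsenate coupling system with diaphorase/resazurin was added; resorufin fluorescence (525/598 nm) was read after 20 min.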
Pf growth 96h = P. falciparum growth inhibition at 96 hours; P. falciparum luciferase reporter growth, 96 h; Potency, µM (highest dose often 28.7 µM), for the others: at the top dose activity change, negative = inhibition, actives largely listed as inhibitors; 320,000 compounds, 6.9% hits; also: potency is read from the fitted curve at half-maximal effect; % is scaled to controls: 0 for no effect and ±100 for the full control effect
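Plates of compound plus infected erythrocytes (2% hematocrit, 0.05% parasitemia final) incubate 96 hours, 37 C, 5% CO2. Detection reagent added; reduced luminescence from the parasites' luciferase reporter flags inhibition.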
Shiga inhibitor = Shiga toxin inhibition. inhibition, % at 38.7 µM. 290,000 compounds, 9.2% hits. Vero cells, Shiga toxin protein synthesis inhibition reporter; in the data active = inhibition mostly above about 28%, no sharp cut-off; inactive = mostly below about 43%; also: 0% is about no effect
CHX counter = affects cycloheximide protein synthesis inhibition readout, counter-screen | cell reporter, cycloheximide protein synthesis inhibition counterscreen | max response, % | 300,000 compounds, 12% hits | AID 2314; in the data active = max response mostly above about 13%, no sharp cut-off; inactive = mostly below about 14%; also: read at 38.3 µM for the half of the compounds with a filed dose; 0% is about no effect
Active calls of the source: *; ? = inconclusive; . = not tested or not shown; + = active, no number; [ ] = dose if it differs, or a comment. Hits are enriched below; roughly 21% of the tested compounds scored in any of these assays. Unless noted, calls follow the shape of the dose curve; as a rule, active = well fitted curve in the direction sought with a large enough effect; inconclusive = small, poorly fitted or top-dose-only effect, or another doubt; inactive = no such curve, though single readings can be large; an effect the other way counts as inactive or inconclusive.

SMILES	NS1 function inh	Pf growth 48h	FBPA Giardia inh	Pf growth 96h	Shiga inhibitor	CHX counter
Cc1nc2ccccc2c2oc(C(=O)N3CCC(N4CCCCC4)CC3)cc12	-12.8%	?	6.6%	-14.5%	-8.1	-4.1
FC(F)(F)c1cnc2c(c1)[nH]c(=S)n2-c1ccc(Cl)cc1	2.1%	-0.5%	18.9%	47.7%	-3.3	-3.9
Cc1ccc(S(=O)(=O)Nc2cccc3ccc(C)nc23)cc1	.	.	?	.	-7.1	5.7
CCCCn1nc(C(=O)Nc2c(C)n(C)n(-c3ccccc3)c2=O)c2ccccc2c1=O	.	?	.	14.7µM*	.	.
COc1ccc(C(=O)NC(=S)NNC(=O)[C@H]2C[C@@H]2c2ccccc2)cc1OC	4.5%	?	?	1.47µM*	-5.3	0.9
Cc1cc(Cl)c(S(=O)(=O)N/N=C/c2ccc3c(c2)OCO3)c(Cl)c1	-196.0%	57.0%	-3.6%	108.1%	53.5*	40.6*
CC(NC(=O)CN1CCOCC1)c1ccccc1 (stereo not given)	16.4%	13.1%	10.1%	?	-6.7	-1.7
COc1ccc(-c2nc3ccccn3c2CN2CCN(c3ccccc3F)CC2)cc1	1.7%	?	-7.6%	?	28.7	9.0
O=C(CN1C(=O)NC2(CCCC2)C1=O)N1CCN(S(=O)(=O)c2ccc(Cl)c(C(F)(F)F)c2)CC1	.	-7.6%	.	13.1%	.	.
CCOC(=O)c1sc(NC(=O)CSc2nnnn2-c2ccccc2)c(C(=O)OCC)c1C	-19.2%	-5.0%	2.2%	-12.2%	0.5	-0.5
O=C(CSCc1ccccc1)N1CCN(c2ccccc2)CC1	-10.4%	71.7%	2.9%	?	+	46.6*
CCOC(=O)c1ccc(NC(=O)c2sc3nc4n(c(=O)c3c2C)CCC4)cc1	-2.3%	?	5.1%	14.7µM*	9.9	2.1
C#CCCCO/N=C1/C[C@@H](O)[C@@H](O)[C@@H]2[C@@H]3C(=O)N(CC)C(=O)[C@H]3CC[C@H]12	.	.	-1.5%[12.9 µM]	.	.	.
CCOC(=O)C1CCCN(/C=C2\SC(=S)N(CC)C2=O)C1 (stereo not given)	-5.4%	-14.7%	0.9%	-15.2%	15.6	7.9*
O=C(Nc1nccs1)c1cccc2ccccc12	-12.6%	-3.8%	?	?	9.4	6.4
C[N+](C)(C)CCN(Cc1cccs1)c1ccccn1	-7.7%	.	.	.	.	.
COc1ccc(CCn2c(=N)c(C(=O)NC3CCCC3)cc3c(=O)n4ccccc4nc32)cc1OC	-6.7%	4.15µM*	.	3.29µM*	2.2	-0.5
CCCCOC(=O)Nc1ccc(C(=O)OC)cc1	-60.1%	66.1%	-2.9%	-2.7%	40.5	11.8
Cc1nnc(C)c2c(C)n(-c3ccccc3N)c(C)c12	6.7%	?	?	-1.0%	31.3	7.2
COc1ccc(-n2cnc3cc(C(=O)NCC4CCCO4)ccc32)cc1 (stereo not given)	1.0%	34.2%	20.6%	46.5%	19.8	2.0
COCCNC(=S)N(C)C1(c2ccccc2Cl)CCCCC1=O (stereo not given)	.	-0.4%	-1.5%	-5.9%	19.3	5.9
c1ccc2sc(-c3ccc4c(c3)OCO4)nc2c1	-14.6%	147.6%	-1.1%	383.5%	51.7*	33.6*
O=C(c1ccc(Cl)cc1)N1CCC(c2nc(-c3cccs3)no2)CC1	-39.4%	6.6%	5.3%	22.0%	1.5	-1.7
O=[N+]([O-])/C=C\c1cc2ccccc2[nH]1	-40.0%	.	.	.	.	.
NC(=O)C1CCN(S(=O)(=O)c2cc3c4c(c2)CCN4C(=O)CC3)CC1	.	?	.	-9.5%	.	.
SMILES	NS1 function inh	Pf growth 48h	FBPA Giardia inh	Pf growth 96h	Shiga inhibitor	CHX counter
C#CCn1cccc(C(=O)Nc2ccc(OC)cc2)c1=O	1.6%	60.6%	-5.1%	59.9%	46.1*	18.4*
OCc1ccncc1.OCc1ccncc1.[Cl][Pt]([Cl])([Cl])[Cl]	-15.8%	.	.	.	.	.
C=C1CCC(O)C/C1=C\C=C1/CCCC2(C)C1CCC2C(C)/C=C/C(C)C(C)C (stereo not given)	.	.	-7.2%	.	.	.
CSc1ncccc1C(=O)OCC(=O)c1cc(C)n(CC2CCCO2)c1C (stereo not given)	-5.6%	15.2%	-8.0%	23.9%	56.0*	38.8*
COc1ccc(C(=O)Nc2nc3ccccc3s2)cc1	-79.9%	169.3%	-10.2%	0.0%	22.0	8.0
Cc1nc2ccccc2c(=O)n1/N=C/c1cccs1	.	79.9%	3.3%	405.4%	49.6	24.9*
C/C(=N\NC(=S)NC1CCCCC1)c1ccccc1	25.7%	4.15µM*	2.4%	?	59.2	11.8*
CCOC(=O)c1[nH]c2ccc(OC)cc2c1NC(=O)CN1CCN(c2ccccn2)CC1	5.4%	-14.2%	-1.4%	-18.8%	-4.0	1.0
N#Cc1c(/N=C/c2ccco2)oc(-c2ccccc2)c1-c1ccccc1	-23.8%	16.5µM*	-14.4%	26.9%	-9.4	-2.1
O=C(c1cc2nc(-c3ccc(Cl)cc3)cc(C(F)(F)F)n2n1)N1CCOCC1	-2.5%	4.1%	0.1%	10.4µM*	-11.0	8.7
Cc1cc(C)cc(NC(=O)N2CCN(S(C)(=O)=O)CC2)c1	2.4%	-26.8%[5.75 µM]	3.8%	-10.9%[5.75 µM]	24.2	-5.3
CCOc1ccc(S(=O)(=O)N2CCC(C(=O)OCc3cccc(OC)c3OC)CC2)cc1	.	9.28µM*	.	?	.	.
COc1ccc(S(N)(=O)=O)cc1C(=O)OCCCC(=O)c1ccccc1	.	?	.	14.7µM*	.	.
Cc1nc(Cl)c(C(=O)NC(=O)NCc2ccccc2)c(C)c1Cl	-9.8%	5.5%	2.5%	13.1µM*	5.9	-4.9
COc1cccc(C(c2c(NC(=O)c3ccccc3)sc(C)c2C)N2CCN(C)CC2)c1 (stereo not given)	5.4%	11.7µM*	15.2%	?	-6.7	-4.6
COc1cccc(OC)c1C(=O)NC(=S)Nc1cc(-c2nc3ccccc3[nH]2)ccc1Cl	15.6%	4.15µM*	3.5%	?	43.6	10.4
Cc1cccc(NC(=O)COC(=O)c2cccc3c2C(=O)c2ccccc2C3=O)c1C	9.5%	-25.3%	-23.7%	10.4µM*	-12.1	-2.3
O=C(Nc1ccc2nc(-c3ccc(Br)o3)[nH]c2c1)c1cccs1	-46.6%	?	-17.3%	?	52.4*	44.8*
O=C(COC(=O)CCc1ccccc1)Nc1ccc(F)cc1Cl	-19.0%	25.8%	-7.8%	48.7%	-10.4	-1.6
O=C(Nc1ccc(F)cc1F)c1ccccc1-c1ccccc1	-10.5%	15.3%	-0.6%	27.2%	4.7	-0.3
Cc1noc(C)c1C(=O)Nc1ccc(F)c(F)c1	-6.1%	.	4.8%	56.2%	-21.9	-3.5
O=C(CNCc1ccccc1)Nc1ccc(F)cc1	-0.8%	30.1%	2.2%	17.1%	13.9	34.6*
CC(CCN)(CCN)[N+](=O)[O-]	-4.1%	.	.	.	.	.
COc1ccc(O[C@H]2C=C[C@@H](c3ccccc3)O[C@H]2CO/N=C(/C)CCC(=O)OC[C@@H]2O[C@H](c3ccccc3)C=C[C@@H]2Oc2ccc(OC)cc2)cc1	.	.	-2.6%[12.9 µM]	.	.	.
CCOc1cccc(-c2c(C(=O)N/N=C/c3ccsc3)nnn2-c2nonc2N)c1	-0.8%	-4.0%	.	?	-7.1	-7.5
O=c1c2ccccc2nnn1CSc1nc2ccccc2c(=O)n1CCCO	.	-20.8%	5.9%	0.0%	3.4	16.4
